Measured values published in PubChem BioAssay (NCATS).
Several values for one entry are separate records, joined by “and”; a condition that tells them apart may be missing. Identical values can stand only once. Inconclusive results are not listed. Activity calls are given as the source filed them. Unless noted, calls follow the shape of the dose curve; as a rule, active = well fitted curve in the direction sought with a large enough effect; inconclusive = small, poorly fitted or top-dose-only effect, or another doubt; inactive = no such curve, though single readings can be large; an effect the other way counts as inactive or inconclusive.

Assays:
[1] = target: Cytochrome P450 1A2 (Homo sapiens) (UniProt P05177); assay: p450-cyp1a2 (AID 410; calls by dose curve; also: potency is read from the fitted curve at half-maximal effect;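 as to activity change, negative = inhibition: -100% = full effect of reference inhibitor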)
How it was run: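 20nM CYP1A2 with 100uM Luciferin-ME (at Km) in 100mM KPO4; compound preincubated 10 min, NADPH regeneration added, 60 min at room temperature. Luciferin quantified by luminescence after detection reagent; normalized to 57 uM furafylline.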

[2] = target: Glucocorticoid receptor (Homo sapiens) (UniProt P04150); assay: GR-GFP Redistribution (AID 450;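 active = compounds whose dose series gives a full or clear partial fitted curve of increased nuclear translocation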; also: potency is read from the fitted curve at half-maximal effect); conditions: U2OS GR-GFP nuclear translocation, laser cytometry, 2 h
[3] = target: Glucocorticoid receptor (Homo sapiens) (UniProt P04150); assay: GR-EFC Redistribution (AID 451; calls by dose curve; also: potency is read from the fitted curve at half-maximal effect); conditions: CHO-K1 GR-EFC translocation, beta-gal luminescence, 2 h
How it was run: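 CHO-K1 cells expressing nuclear EA and GR-ED fragments of b-gal; compounds titrated up to 46 uM final, 2 h at 37 C. GR nuclear translocation read as complemented b-gal luminescence after 1 h RT detection.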

[4] = target: Mitogen-activated protein kinase 10 (Mus musculus) (UniProt Q61831); assay: JNK3 AlphaScreen Assay (AID 530; active = well fitted curve in either direction with a large enough effect, not every such curve was filed as active;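 also: kinase came from lysate of stimulated human HepG2 cells; signal reports phosphorylation of biotinylated GST-cJun 1-79 at Ser73 with 10 µM ATP; % is scaled to controls: 0 for no effect and ±100 for the full control effect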)
How it was run: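 Pre-activated (IL-1β/TNFα) JNK3 in HepG2 lysates phosphorylates biotin-GST-cJun(1-79), 10 uM ATP; anti-phospho-cJun(Ser73) AlphaScreen read at room temperature, pH 7.6 Tris buffer. Compounds pre-incubated 15 min as titrations.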

[5] = qHTS Assay for Lipid Storage Modulators (AID 1519; calls by dose curve); conditions: Drosophila S3 cells, BODIPY lipid droplet/cell ratio, laser cytometry, cells loaded with oleic acid
How it was run: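 Cells seeded at 5,000 per well were treated with compounds over a concentration series and loaded with oleic acid (400 uM, as added). Lipid droplet fluorescence (488 nm excitation, 500-530 nm channel) was read by laser-scanning cytometry and normalized to 20 uM Triacsin C.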

[6] = target: Ubiquitin carboxyl-terminal hydrolase 1 (Homo sapiens) (UniProt O94782); assay: Inhibitors of USP1/UAF1: Pilot qHTS (AID 504865);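 also: rhodamine fluorescence freed from ubiquitin-rhodamine substrate followed over time; top concentration of the series differs between compounds; % is scaled to controls: 0 for no effect and ±100 for the full control effect; nearly all actives have a fitted effect of over 35% in size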
How it was run: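 Enzyme-free wells gave the negative control, while test wells held 1nM USP1/UAF1 preincubated with compound for 15 min at room temperature. Ub-Rho at 150nM final started the reaction, and fluorescence at 480/540 nm was recorded kinetically.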

[7] = target: DNA dC->dU-editing enzyme APOBEC-3G (Homo sapiens) (UniProt Q9HC16); assay: qHTS for inhibitors of Vif-A3G interactions: Validation (AID 588379); also: 0% is about no effect
How it was run: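 HeLa cells stably expressing Vif and A3G-eYFP, 700 cells/well, incubated overnight at 37 deg C, then exposed to compound overnight at 37 deg C. Inhibition of Vif-mediated degradation read as increased yellow fluorescence (Ex 488/Em 500-530) by laser-scanning cytometry.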

[8] = test system: Zika virus NS2B-NS3 protease; assay: Primary screen GU AMC qHTS for Zika virus inhibitors (AID 1347154);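 also: 0% = no-inhibitor control and -100% = no-enzyme control; nearly all actives have a fitted effect of over 70% in size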
How it was run: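 Unlinked Zika NS2B hydrophilic domain–NS3 protease complex at 25 nM in 10 mM Tris-HCl pH 8.0, 0.01% Tween 20, with an AMC peptide substrate. Fluorescence change (340/450 nm) over 15 min at room temperature, normalized to controls, fitted to 4-parameter Hill.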

[9] = AP1 Signaling Pathway (AID 357; active = well fitted curve in either direction with a large enough effect, not every such curve was filed as active; also: % is scaled to controls: 0 for no effect and ±100 for the full control effect); conditions: ME-180 AP-1-bla reporter, EGF-induced, beta-lactamase ratio, 5 h
How it was run: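 Titration-series screen for positive or negative modulators of EC50 EGF-induced signaling in ME-180 cells carrying an AP-1-driven beta-lactamase reporter. After 5 hours at 37 degrees Celsius, CCF4 460nm/530nm emission ratio gave %Activity; AC50 values derived.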

[10] = NFAT Signaling Pathway (AID 444; active = well fitted curve in either direction with a large enough effect, not every such curve was filed as active;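 also: carbachol stimulus at about its EC50 of 1 µM final; % is scaled to controls: 0 for no effect and ±100 for the full control effect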); conditions: Jurkat NFAT-bla M1, carbachol, beta-lactamase ratio, 5 h
How it was run: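 Jurkat cells with NFAT-driven β-lactamase reporter and co-expressed M1 receptor, stimulated with carbachol (final 1 uM, ~EC50), compound titration, 5 h at 37 °C. CCF4 loaded 1 h at RT; 460/530 nm ratio gave %activity and AC50.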

[11] = Stat Signaling Pathway (AID 446; active = well fitted curve in either direction with a large enough effect, not every such curve was filed as active;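 also: ME-180 cervical cancer cells given 40 pM IL-6 alongside compound; SIE-controlled beta-lactamase reporter measured as 460/530 nm FRET emission ratio; % is scaled to controls: 0 for no effect and ±100 for the full control effect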); conditions: ME-180 SIE beta-lactamase reporter, IL-6 stimulated, 5 h
How it was run: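 IL-6/STAT signaling read in ME-180 cells via an SIE beta-lactamase reporter. Stimulus was 40 pM IL-6 (its AC50) for 5 hrs, so both activation and inhibition register.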

[12] = target: 3',5'-cyclic-AMP phosphodiesterase 4B (Homo sapiens) (UniProt Q07343); assay: qHTS Assay for Inhibitors of PDE-IV (AID 607; active = well fitted activation curve with a large enough effect in the main read-out, with a control signal flat, not every such curve was filed as active; also: % of control where 0% means no effect)
How it was run: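 Live HEK293 cells with a modified cyclic nucleotide-gated (CNG) channel report intracellular cAMP via membrane-potential dye fluorescence (ex 535/em 590 nm). Endogenous PDE-IV was targeted. Compounds were tested at up to 22.9 uM final; RO 20-1724 100 uM served as control.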

[13] = target: Guanine nucleotide-binding protein G(i) subunit alpha-1 (Homo sapiens) (UniProt P63096); assay: qHTS Assay for Inhibitors of RGS12 GoLoco Motif Activity (Green Fluorophore) (AID 879);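 also: 0% = labeled peptide with Gαi1 and full inhibition = labeled peptide alone without protein; negative values mean loss of peptide binding seen as reduced polarization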
How it was run: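 Fluorescence polarization assay: 50 nM Gαi1 with 10 nM FITC-labeled RGS12 GoLoco peptide in 10 mM Tris pH 7.5, 150 mM NaCl, 0.1 mM GDP, 0.05% NP40, 10 min at room temperature with compound.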

[14] = target: Cytochrome P450 3A4 (Homo sapiens) (UniProt P08684); assay: qHTS Assay for Inhibitors and Substrates of Cytochrome P450 3A4 (AID 884); also: % is scaled to controls: 0 for no effect and ±100 for the full control effect; nearly all actives have a fitted effect of over 50% in size
How it was run: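 20 nM human CYP3A4 with 25 uM Luciferin-PPXE (at KM) in 200 mM KPO4, preincubated 10 min with compound; NADPH regeneration started a 60 min RT reaction. Luciferin detected by luminescence, normalized to 57 uM ketoconazole as full inhibition.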

[15] = qHTS Assay for Identification of Small Molecule Antagonists for NFkB Signaling Pathway (AID 895; active = well fitted inhibition curve with a large enough effect in the signal ratio, with a control signal flat, not every such curve was filed as active; the % refers to the signal ratio; also: % is scaled to controls: 0 for no effect and ±100 for the full control effect)
How it was run: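 ME-180 NFkB-bla cells (beta-lactamase under NFkB response element), plated overnight, treated with compound then 10 pM TNF alpha (about EC50) for 5 hrs at 37 C. LiveBLAzer FRET read at 460/530 nm emission, 405 nm excitation.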

[16] = qHTS Assay for Identification of Small Molecule Agonists for Thrombopoietin (TPO) Signaling Pathway (AID 917); also: % is scaled to controls: 0 for no effect and ±100 for the full control effect
How it was run: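 IL-3-dependent murine pro-B Ba/F3 cells, stably transfected with human TPO receptor and GpIIb-promoter luciferase, are incubated 24 hrs at 37 C with test compound and 26 pM TPO; luciferase signal is read after 10 min at room temperature.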

[17] = target: Pyruvate kinase PKM (Homo sapiens) (UniProt P14618); assay: qHTS Assay for Activators of Human Muscle Pyruvate Kinase (AID 954; active = well fitted curve in the direction sought with a large enough effect, not every such curve was filed as active;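 also: 0% = uninhibited enzyme and -100% = no enzyme or full thiadiazolimine inhibition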)
How it was run: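 Enzyme was run at intermediate activity so both inhibitors and activators could be detected. ATP formed from ADP and PEP by 0.1 nM human PKM2 during a 1 h room-temperature incubation was quantified by coupled luciferase luminescence.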

[18] = target: alpha-glucosidase (Oryza sativa, rice) (UniProt Q653V4); assay: Counterscreen for Glucocerebrosidase Inhibitors: qHTS Assay for Rice alpha-Glucosidase at pH 5.0 (AID 997);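 also: 0% = full activity with enzyme and -100% = basal without enzyme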
How it was run: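 Rice alpha-glucosidase (4 nM final) with 400 uM 4-methylumbelliferyl-alpha-D-glucopyranoside in citrate buffer pH 5.0, 20 min at room temperature, stopped at pH 10; fluorescence 365/440 nm, compounds 0.7 nM–77 uM, AC50 from Hill fits.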

[19] = target: Cytochrome P450 2C9 (Homo sapiens) (UniProt P11712); assay: qHTS Assay for Inhibitors and Substrates of Cytochrome P450 2C9 (AID 883); also: potency is read from the fitted curve at half-maximal effect; nearly all actives have a fitted effect of over 60% in size
How it was run: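 10nM CYP2C9 + 100uM Luciferin-H (=KM), 25mM KPO4; cpd 10 min 37C; NADPH regen, 60 min 37C; stop/detect with P450 Glo-Buffer 20 min; luminescence. Norm. to 57uM sulphaphenazole as full inhibition.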

[20] = target: Cytochrome P450 2C19 (Homo sapiens) (UniProt P33261); assay: qHTS Assay for Inhibitors and Substrates of Cytochrome P450 2C19 (AID 899); also: potency is read from the fitted curve at half-maximal effect; nearly all actives have a fitted effect of over 60% in size
How it was run: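 Luminescent read-out of luciferin formed from Luciferin-H EGE (10uM, equal to KM). Enzyme 5nM in 50mM KPO4; compound added, 10 min at 37C, then NADPH regenerating system for 60 min at 37C. Full inhibition defined by 57uM ketoconazole.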

[21] = measured here: cell count channel max response
[22] = measured here: lipid channel max response

3',5'-cyclic-AMP phosphodiesterase 4B (Homo sapiens), sequence (Q07343 whole entry, looked up): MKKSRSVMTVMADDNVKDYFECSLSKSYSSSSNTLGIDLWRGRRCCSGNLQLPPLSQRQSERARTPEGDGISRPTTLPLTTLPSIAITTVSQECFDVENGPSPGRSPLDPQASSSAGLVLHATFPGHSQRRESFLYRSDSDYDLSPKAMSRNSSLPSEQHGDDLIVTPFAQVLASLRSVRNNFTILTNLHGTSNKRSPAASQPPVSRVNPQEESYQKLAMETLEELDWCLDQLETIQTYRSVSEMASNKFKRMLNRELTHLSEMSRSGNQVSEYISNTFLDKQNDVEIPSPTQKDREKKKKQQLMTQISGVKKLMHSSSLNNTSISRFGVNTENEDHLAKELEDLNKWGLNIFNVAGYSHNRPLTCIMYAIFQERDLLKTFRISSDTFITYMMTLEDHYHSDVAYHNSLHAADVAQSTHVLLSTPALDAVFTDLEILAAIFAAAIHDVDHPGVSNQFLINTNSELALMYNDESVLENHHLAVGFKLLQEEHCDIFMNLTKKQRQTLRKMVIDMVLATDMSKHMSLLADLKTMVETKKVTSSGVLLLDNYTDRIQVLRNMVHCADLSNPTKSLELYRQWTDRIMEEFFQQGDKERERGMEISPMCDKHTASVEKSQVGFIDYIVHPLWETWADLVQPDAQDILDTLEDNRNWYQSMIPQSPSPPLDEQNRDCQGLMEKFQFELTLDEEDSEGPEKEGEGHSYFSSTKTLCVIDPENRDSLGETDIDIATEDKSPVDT
Glucocorticoid receptor (Homo sapiens), sequence (P04150 whole entry, looked up, the tested form may be a part): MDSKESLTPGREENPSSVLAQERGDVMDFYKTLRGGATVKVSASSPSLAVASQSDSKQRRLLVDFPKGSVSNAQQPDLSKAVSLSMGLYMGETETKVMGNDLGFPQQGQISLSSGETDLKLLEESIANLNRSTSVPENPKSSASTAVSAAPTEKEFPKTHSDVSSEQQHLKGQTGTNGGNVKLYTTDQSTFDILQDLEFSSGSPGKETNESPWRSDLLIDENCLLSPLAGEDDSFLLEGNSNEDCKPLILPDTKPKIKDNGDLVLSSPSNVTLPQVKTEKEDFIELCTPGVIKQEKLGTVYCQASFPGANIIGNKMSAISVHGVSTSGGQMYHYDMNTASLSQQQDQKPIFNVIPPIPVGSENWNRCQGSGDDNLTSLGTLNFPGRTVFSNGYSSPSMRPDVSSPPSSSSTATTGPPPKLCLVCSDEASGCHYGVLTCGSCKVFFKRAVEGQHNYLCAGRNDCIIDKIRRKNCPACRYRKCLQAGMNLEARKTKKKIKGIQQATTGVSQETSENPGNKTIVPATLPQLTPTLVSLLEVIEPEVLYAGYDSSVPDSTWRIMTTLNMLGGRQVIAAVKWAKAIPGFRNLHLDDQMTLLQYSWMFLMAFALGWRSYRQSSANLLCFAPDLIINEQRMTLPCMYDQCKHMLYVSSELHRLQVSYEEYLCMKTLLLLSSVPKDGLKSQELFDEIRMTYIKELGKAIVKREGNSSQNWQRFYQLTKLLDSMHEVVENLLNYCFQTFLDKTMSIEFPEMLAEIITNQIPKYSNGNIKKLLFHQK
Cytochrome P450 1A2 (Homo sapiens), sequence (P05177 whole entry, looked up): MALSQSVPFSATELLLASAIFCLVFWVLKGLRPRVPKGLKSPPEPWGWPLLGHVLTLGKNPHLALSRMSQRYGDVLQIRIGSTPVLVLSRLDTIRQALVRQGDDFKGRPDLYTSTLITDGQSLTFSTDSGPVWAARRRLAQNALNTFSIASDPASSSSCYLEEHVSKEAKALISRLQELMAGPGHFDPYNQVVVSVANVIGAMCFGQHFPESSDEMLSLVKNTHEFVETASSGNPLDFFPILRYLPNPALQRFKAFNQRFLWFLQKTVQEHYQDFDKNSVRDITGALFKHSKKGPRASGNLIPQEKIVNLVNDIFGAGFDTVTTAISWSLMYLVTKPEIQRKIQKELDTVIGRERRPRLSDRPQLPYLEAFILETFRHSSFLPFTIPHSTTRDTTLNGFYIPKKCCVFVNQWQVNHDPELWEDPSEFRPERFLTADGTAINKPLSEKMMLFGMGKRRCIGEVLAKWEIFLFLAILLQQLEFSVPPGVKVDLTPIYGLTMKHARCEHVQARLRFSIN
DNA dC->dU-editing enzyme APOBEC-3G (Homo sapiens), sequence (Q9HC16 whole entry, looked up): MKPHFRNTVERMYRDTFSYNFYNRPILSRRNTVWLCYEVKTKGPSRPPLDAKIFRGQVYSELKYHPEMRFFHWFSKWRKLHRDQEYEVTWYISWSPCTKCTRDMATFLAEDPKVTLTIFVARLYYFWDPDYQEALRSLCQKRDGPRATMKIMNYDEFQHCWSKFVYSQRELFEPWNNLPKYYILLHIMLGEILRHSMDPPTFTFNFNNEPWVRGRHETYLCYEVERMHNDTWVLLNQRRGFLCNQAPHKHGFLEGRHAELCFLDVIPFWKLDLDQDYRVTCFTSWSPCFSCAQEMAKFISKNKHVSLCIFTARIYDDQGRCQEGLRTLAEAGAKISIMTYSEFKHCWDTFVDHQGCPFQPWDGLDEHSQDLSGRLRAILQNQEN
Ubiquitin carboxyl-terminal hydrolase 1 (Homo sapiens), sequence (O94782 whole entry, looked up): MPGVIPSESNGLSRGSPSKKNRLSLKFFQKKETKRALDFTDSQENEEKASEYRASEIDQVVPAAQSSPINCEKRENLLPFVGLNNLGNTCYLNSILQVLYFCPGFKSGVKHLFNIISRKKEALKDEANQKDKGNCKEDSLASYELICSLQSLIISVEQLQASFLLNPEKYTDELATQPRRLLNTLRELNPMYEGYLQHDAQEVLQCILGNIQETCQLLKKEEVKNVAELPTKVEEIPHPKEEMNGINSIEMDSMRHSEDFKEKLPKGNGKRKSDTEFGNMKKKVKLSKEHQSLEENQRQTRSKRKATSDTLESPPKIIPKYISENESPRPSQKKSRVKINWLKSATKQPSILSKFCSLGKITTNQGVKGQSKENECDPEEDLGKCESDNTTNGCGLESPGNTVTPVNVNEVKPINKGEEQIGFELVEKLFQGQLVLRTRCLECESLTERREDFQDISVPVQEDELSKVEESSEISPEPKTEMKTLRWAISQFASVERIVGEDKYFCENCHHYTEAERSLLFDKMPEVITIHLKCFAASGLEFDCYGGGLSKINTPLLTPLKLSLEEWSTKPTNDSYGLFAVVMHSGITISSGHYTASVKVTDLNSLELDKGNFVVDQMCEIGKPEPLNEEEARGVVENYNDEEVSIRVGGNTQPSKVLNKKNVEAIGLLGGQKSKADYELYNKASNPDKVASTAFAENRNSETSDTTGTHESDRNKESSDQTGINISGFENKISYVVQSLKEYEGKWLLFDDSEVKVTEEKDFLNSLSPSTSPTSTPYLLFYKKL
Pyruvate kinase PKM (Homo sapiens), sequence (P14618 whole entry, looked up): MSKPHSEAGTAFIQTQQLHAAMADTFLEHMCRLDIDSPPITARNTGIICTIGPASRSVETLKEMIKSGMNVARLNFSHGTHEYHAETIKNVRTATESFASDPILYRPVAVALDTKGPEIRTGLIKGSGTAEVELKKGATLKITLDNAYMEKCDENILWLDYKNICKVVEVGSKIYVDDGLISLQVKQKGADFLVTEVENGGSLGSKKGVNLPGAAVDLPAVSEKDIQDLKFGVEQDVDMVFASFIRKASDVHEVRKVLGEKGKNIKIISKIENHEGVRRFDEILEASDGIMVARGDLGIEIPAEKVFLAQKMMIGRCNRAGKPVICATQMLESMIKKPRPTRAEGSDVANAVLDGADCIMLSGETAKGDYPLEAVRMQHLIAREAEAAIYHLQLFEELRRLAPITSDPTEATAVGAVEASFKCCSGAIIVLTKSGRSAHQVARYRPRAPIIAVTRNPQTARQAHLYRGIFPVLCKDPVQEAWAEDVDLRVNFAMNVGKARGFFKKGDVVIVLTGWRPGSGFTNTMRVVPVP
Guanine nucleotide-binding protein G(i) subunit alpha-1 (Homo sapiens), sequence (P63096 whole entry, looked up): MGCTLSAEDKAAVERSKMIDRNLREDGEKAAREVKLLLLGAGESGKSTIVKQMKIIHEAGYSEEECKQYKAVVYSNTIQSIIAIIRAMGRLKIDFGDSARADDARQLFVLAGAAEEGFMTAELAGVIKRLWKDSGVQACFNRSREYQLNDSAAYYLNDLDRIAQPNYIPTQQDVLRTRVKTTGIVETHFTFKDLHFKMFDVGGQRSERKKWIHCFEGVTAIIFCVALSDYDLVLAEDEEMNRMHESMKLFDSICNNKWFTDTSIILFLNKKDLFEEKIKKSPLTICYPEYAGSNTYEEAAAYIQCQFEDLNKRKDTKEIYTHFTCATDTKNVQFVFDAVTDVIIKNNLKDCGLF
Cytochrome P450 2C9 (Homo sapiens), sequence (P11712 whole entry, looked up): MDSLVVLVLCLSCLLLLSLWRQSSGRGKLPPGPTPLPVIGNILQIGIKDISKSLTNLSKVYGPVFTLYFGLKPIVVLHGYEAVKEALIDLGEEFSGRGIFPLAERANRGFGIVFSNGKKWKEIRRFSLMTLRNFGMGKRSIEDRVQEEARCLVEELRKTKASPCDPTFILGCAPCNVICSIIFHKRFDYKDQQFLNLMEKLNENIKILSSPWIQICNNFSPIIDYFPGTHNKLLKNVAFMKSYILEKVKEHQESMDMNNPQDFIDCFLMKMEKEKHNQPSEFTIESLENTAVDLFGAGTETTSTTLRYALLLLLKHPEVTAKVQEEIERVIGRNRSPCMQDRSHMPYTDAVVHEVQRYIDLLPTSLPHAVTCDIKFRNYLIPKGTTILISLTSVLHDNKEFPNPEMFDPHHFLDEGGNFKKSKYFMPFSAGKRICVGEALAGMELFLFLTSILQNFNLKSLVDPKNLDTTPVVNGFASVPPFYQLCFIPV

O=C(O)COc1ccc(OCCNC[C@@H](O)COc2ccccc2)cc1
Potency [1]: 39.8 µM (active)
Potency [2]: > 46 µM (inactive)
Potency [3]: > 46 µM (inactive)
Potency [4]: inactive
activity change, negative = inhibition ([5]; at 57.5 µM (top of the series)): 3.49% (inactive)
max response [5, 21]: 8.13%
max response [5, 22]: 11.4%
Potency [6]: inactive
Potency [7]: inactive
Potency [8]: inactive

CC(C)[N+]1(C)[C@@H]2CC[C@H]1CC(OC(=O)[C@@H](CO)c1ccccc1)C2 (some centres not stated)
activity change, negative = inhibition ([9]; at 17.2 µM (top of the series)): -0.347% (inactive)
activity change, negative = inhibition ([10]; at 17.2 µM (top of the series)): -41.7% (active)
activity, negative = inhibition ([11]; at 17.2 µM (top of the series)): 2.01% (inactive)
Potency [4]: inactive
Potency [12]: inactive
activity change, negative = inhibition ([5]; at 25.7 µM (top of the series)): 1.72% (inactive)
activity change, negative = inhibition ([5]; at 57.5 µM (top of the series)): -6.35% (inactive)
max response [5, 21]: 2.23% and -7.97%
max response [5, 22]: 5.73% and -12.6%
Potency [7]: inactive
Potency [8]: inactive

CN1CCN2c3ccccc3Cc3ccccc3[C@@H]2C1
activity, negative = inhibition ([11]; at 17.2 µM (top of the series)): 2.47% (inactive)
activity, negative = inhibition ([11]; at 38 µM (top of the series)): -1.53% (inactive)
Potency [2]: > 46 µM (inactive) and > 20.6 µM (inactive)
Potency [3]: > 46 µM (inactive) and > 20.6 µM (inactive)
Potency [4]: inactive
Potency [12]: inactive
outcome [13]: inactive
Potency [14]: inactive
Potency [15]: inactive
Potency [16]: inactive
outcome [17]: inactive
outcome [18]: inactive
activity change, negative = inhibition ([5]; at 25.7 µM (top of the series)): -3.71% (inactive)
max response [5, 21]: -3.28%
max response [5, 22]: -8.62%
Potency [6]: inactive
Potency [7]: inactive
Potency [8]: inactive

CCCCCCCCCCCCCCCC(=O)C(F)(F)F
Potency [1]: 31.6 µM (active)
Potency [3]: > 46 µM (inactive)
Potency [4]: inactive
Potency [12]: inactive
activity change, negative = inhibition ([5]; at 57.5 µM (top of the series)): 2.39% (inactive)
max response [5, 21]: -9.26%
max response [5, 22]: -5.47%
Potency [7]: inactive
Potency [8]: inactive

N[C@@H](CO)C(=O)O
activity change, negative = inhibition ([9]; at 38 µM (top of the series)): 6.64% (inactive)
Potency [1]: inactive
activity change, negative = inhibition ([10]; at 38 µM (top of the series)): 1.99% (inactive)
activity, negative = inhibition ([11]; at 38 µM (top of the series)): -12.9% (inactive)
Potency [2]: > 46 µM (inactive)
Potency [3]: > 46 µM (inactive)
Potency [4]: inactive
Potency [12]: inactive
outcome [13]: inactive
Potency [16]: inactive
outcome [17]: inactive
outcome [18]: inactive
activity change, negative = inhibition ([5]; at 57.5 µM (top of the series)): -1.57% (inactive)
max response [5, 21]: 0.892%
max response [5, 22]: -1.78%
Potency [6]: inactive
Potency [7]: inactive
Potency [8]: inactive

NC1(C(=O)O)C[C@H](C(=O)O)[C@H](C(=O)O)C1 (some centres not stated)
Potency [1]: inactive
Potency [3]: > 46 µM (inactive)
Potency [4]: inactive
Potency [12]: inactive
Potency [19]: 6.31 µM (active)
Potency [20]: 0.398 µM (active)
activity change, negative = inhibition ([5]; at 57.5 µM (top of the series)): 1.98% (inactive)
max response [5, 21]: 12.8%
max response [5, 22]: 14.8%
Potency [7]: inactive
Potency [8]: inactive
